According to PubChem BioAssay AID1159580 (chemical genetic matrix, 2015):
In all, about 5,500 compounds went through this assay and about 2,000 (36%) were called active. About 18% were inconclusive and are not listed. Cut-off read from the data, not from the text of the source: active = normalized growth mostly below about 0.91 (no sharp cut-off); inconclusive = no clear call, values can overlap the other calls; inactive = mostly above about 0.92. Some of the results follow.

Experiment: chemical genetic growth profiling, strain panel (AID 1159580);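 note: tested at 20 µM; growth read once vehicle control cultures reached saturation at 30 °C; 1 = growth at the plate median or of vehicle wells; lower values mean less growth of the strain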
Conditions: S. cerevisiae deletion strains, growth OD

Measured: normalized growth

COc1c(Cl)ccc(Cl)c1C(=O)O
inactive: locus YAL013W, strain DEP1, stronger effect = lower value 1.01 | locus YAL021C, strain ccr4, stronger effect = lower value 0.972 | locus YAL026C, strain drs2, stronger effect = lower value 0.988 | locus YAL030W, strain snc1, stronger effect = lower value 0.984 | locus YBL061C, strain skt5, stronger effect = lower value 0.977 | locus YBR009C, strain hhf1, stronger effect = lower value 0.988 | locus YBR021W, strain FUR4, stronger effect = lower value 1.02 | locus YBR023C, strain chs3, stronger effect = lower value 0.995 | locus YBR171W, strain sec66, stronger effect = lower value 0.977 | locus YBR229C, strain ROT2, stronger effect = lower value 0.999 | locus YBR231C, strain swc5, stronger effect = lower value 0.968 | locus YBR279W, strain paf1, stronger effect = lower value 0.982 | locus YCL011C, strain gbp2, stronger effect = lower value 0.981 | locus YCL016C, strain dcc1, stronger effect = lower value 0.986 | locus YCL029C, strain bik1, stronger effect = lower value 1.02 | locus YCL061C, strain MRC1, stronger effect = lower value 0.985 | locus YCL069W, strain vba3, stronger effect = lower value 0.984 | locus YCR088W, strain abp1, stronger effect = lower value 0.978 | locus YDL005C, strain med2, stronger effect = lower value 0.975 | locus YDL035C, strain GPR1, stronger effect = lower value 1.02 | locus YDL040C, strain nat1, stronger effect = lower value 0.977 | locus YDL074C, strain BRE1, stronger effect = lower value 1.04 | locus YDL101C, strain DUN1, stronger effect = lower value 1.01 | locus YDL134C, strain PPH21, stronger effect = lower value 1.01 | locus YDL185W, strain tfp1, stronger effect = lower value 1.02 | locus YDL192W, strain arf1, stronger effect = lower value 1.02 | locus YDR001C, strain nth1, stronger effect = lower value 0.985 | locus YDR069C, strain doa4, stronger effect = lower value 0.976 | locus YDR101C, strain arx1, stronger effect = lower value 1.01 | locus YDR137W, strain rgp1, stronger effect = lower value 1.01 | locus YDR150W, strain NUM1, stronger effect = lower value 1 | locus YDR159W, strain sac3, stronger effect = lower value 0.972 | locus YDR162C, strain NBP2, stronger effect = lower value 1.01 | locus YDR195W, strain ref2 0.919 | locus YDR297W, strain sur2, stronger effect = lower value 0.993 | locus YDR318W, strain mcm21, stronger effect = lower value 1.02 | locus YDR334W, strain swr1, stronger effect = lower value 0.979 | locus YDR335W, strain msn5, stronger effect = lower value 0.985 | locus YDR388W, stronger effect = lower value 1.01 | locus YDR392W, strain spt3, stronger effect = lower value 0.999 | locus YDR502C, strain sam2, stronger effect = lower value 1.01 | locus YEL003W, strain gim4, stronger effect = lower value 0.985 | locus YEL037C, strain rad23, stronger effect = lower value 0.985 | locus YEL061C, strain CIN8 (second series), stronger effect = lower value 0.973 | locus YEL061C, strain CIN8, stronger effect = lower value 0.997 | locus YER015W, strain faa2, stronger effect = lower value 0.981 | locus YER016W, strain bim1, stronger effect = lower value 0.985 | locus YER110C, stronger effect = lower value 1.02 | locus YER111C, strain swi4, stronger effect = lower value 0.96 | locus YER155C, strain BEM2 (second series), stronger effect = lower value 0.982 | locus YER155C, strain BEM2, stronger effect = lower value 1.01 | locus YER167W, strain BCK2, stronger effect = lower value 1.02 | locus YFR010W, strain ubp6, stronger effect = lower value 0.983 | locus YGL078C, strain dbp3, stronger effect = lower value 1.01 | locus YGL086W, strain mad1, stronger effect = lower value 1.01 | locus YGL167C, strain pmr1, stronger effect = lower value 0.984 | locus YGL173C, strain kem1, stronger effect = lower value 0.982 | locus YGL227W, strain vid30, stronger effect = lower value 0.97 | locus YGL240W, strain doc1, stronger effect = lower value 0.961 | locus YGL248W, strain PDE1, stronger effect = lower value 1.01 | locus YGL253W, strain hxk2, stronger effect = lower value 0.993 | locus YGR078C, strain PAC10, stronger effect = lower value 1.01 | locus YGR135W, strain pre9, stronger effect = lower value 1.02 | locus YGR229C, strain SMI1, stronger effect = lower value 1.04 | locus YGR252W, strain gcn5, stronger effect = lower value 1.02 | locus YHR013C, strain ard1, stronger effect = lower value 0.957 | locus YHR027C, strain rpn1, stronger effect = lower value 0.995 | locus YHR030C, strain SLT2, stronger effect = lower value 1.01 | locus YHR079C, strain IRE1 (second series), stronger effect = lower value 1.01 | locus YHR094C, strain hxt1, stronger effect = lower value 1.01 | locus YHR129C, strain ARP1, stronger effect = lower value 1.01 | locus YHR142W, strain chs7, stronger effect = lower value 0.979 | locus YHR200W, strain rpn10, stronger effect = lower value 1 | locus YIL066C, strain RNR3, stronger effect = lower value 1.04 | locus YIL073C, strain SPO22, stronger effect = lower value 1.09 | locus YIL125W, strain kgd1, stronger effect = lower value 1.01 | locus YIR030C, strain dcg1, stronger effect = lower value 1.01 | locus YJL092W, strain hpr5, stronger effect = lower value 0.987 | locus YJL095W, strain BCK1 (second series), stronger effect = lower value 0.99 | locus YJL095W, strain BCK1, stronger effect = lower value 1.02 | locus YJL115W, strain asf1, stronger effect = lower value 0.976 | locus YJL129C, strain trk1, stronger effect = lower value 0.976 | locus YJL134W, strain LCB3, stronger effect = lower value 1.01 | locus YJL154C, strain vps35, stronger effect = lower value 0.992 | locus YJL164C, strain tpk1, stronger effect = lower value 0.987 | locus YJL166W, strain qcr8, stronger effect = lower value 0.997 | locus YJL168C, strain set2, stronger effect = lower value 1.01 | locus YJL187C, strain SWE1 (second series), stronger effect = lower value 1.01 | locus YJL187C, strain SWE1, stronger effect = lower value 0.99
